SW480 rereplic – DNA re-replication induction in SW480 cells; Potency, µM (titrated, usually from 46.1 µM), inactives show at the highest dose re-replication activation, most hits filed as activators; SW480 DNA re-replication, Hoechst DNA content imaging, 48 h; hit rate 1.8% among 340,000; AID 624297; further: % of control where 0% means no effect; nearly all actives have a fitted effect of over 55% in size
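Image-based DNA-content assay: after two days of treatment, nuclei were labelled with the DNA dye Hoechst and imaged, and hits were compounds raising the count of nuclei showing high fluorescence intensity.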
KB-3-1 tox – kills parental KB-3-1 adenocarcinoma cells | KB-3-1 viability, CellTiter-Glo ATP luminescence, 72 h | Potency, µM (highest dose often 46.1 µM), usual class: cytotoxic | hit rate 1.4% among 400,000 | AID 1347075; further: on the % scale 0 is the no-effect control and ±100 the full control effect; nearly all actives have a fitted effect of over 60% in size
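Parental KB-3-1 adenocarcinoma cells in phenol-red-free DMEM with 10% FBS were pin-treated with compounds at several concentrations, incubated 72 h at 37 °C, and viability read by CellTiter-Glo luminescence; concentration-effect curves were fitted after normalization.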
KB-V1 MDR tox – KB-V1 MDR subline cytotoxicity; KB-V1 MDR cells viability, CellTiter-Glo, 72 h; Potency, µM (highest dose often 46.1 µM), usual class: cytotoxic; hit rate 3.4% among 400,000; further: on the % scale 0 is the no-effect control and ±100 the full control effect; nearly all actives have a fitted effect of over 60% in size
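Following 72 h at 37 degrees C with compound, KB-V1 cell viability was read by CellTiter-Glo luminescence, medium being phenol-red-free DMEM plus 10% FBS; concentration-response parameters came from normalized, curve-fitted qHTS data.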
PINK1 expr mod – PINK1 expression modulation. PINK1 immunofluorescence, high-content cytometry, 24 h. Potency, µM (highest dose often 76.6 µM), without a hit: at the top dose activation (PINK1 increase), usual class: activators. hit rate 0.2% among 410,000; active means well fitted activation curve with a large enough effect; inconclusive means small, poorly fitted or top-dose-only effect; cell line not stated here; further: % of control where 0% means no effect; nearly all actives have a fitted effect of over 65% in size
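Cells are seeded, rested 12 hours, then given compound at five concentrations or DMSO for 24 hours. After fixation, blocking and antibody staining, PINK1 amount and mitochondrial localization are scored; CCCP serves as control.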
MCF10A rereplic – inducers of DNA re-replication in MCF 10A breast cells | MCF 10A DNA re-replication, Hoechst nuclear intensity, 48 h | Potency, µM (titrated, usually from 46.1 µM), for inactives: top-dose activity, positive = re-replication, actives largely listed as activators | hit rate 2.9% among 350,000; further: % of control where 0% means no effect; nearly all actives have a fitted effect of over 50% in size
* = called active by the depositor; i = inactive; ? = inconclusive; / = no result shown; ! = not active in a repeat; [ ] = remark or other dose. A selection: hits, their analogues and other compounds. The true share with any hit is near 6.7%. Unless noted, the call rests on the fitted dose curve; in most records, active means well fitted curve in the direction sought with a large enough effect; inconclusive means small, poorly fitted or top-dose-only effect, or another doubt; inactive means no such curve, though single readings can be large; an effect the other way counts as inactive or inconclusive. Potency means the concentration at half of the fitted maximal effect.

SMILES | SW480 rereplic | KB-3-1 tox | KB-V1 MDR tox | PINK1 expr mod | MCF10A rereplic
CC1CC(C)CN(C(=S)Nc2ccc(OC(F)F)cc2)C1 (configuration not stated) | -5.9% | i | 20.6µM* | 2.6% | 18.0%
CC(=O)Nc1cccc(NC(=O)c2cc(-c3cccnc3)nc3ccc(Br)cc23)c1 | ? | i | i | -2.1%[38.3 µM] | 11.6µM*
Cc1cc(C)c(OCC(=O)Nc2ccccc2N2CCOCC2)c(C)c1 | ? | 20.6µM* | i | 9.1%[38.3 µM] | ?
O=C(Nc1nccs1)c1ccc(-c2ccc(Cl)cc2)o1 | -1.2% | i | i | 3.6% | 4.8%
CCCn1c(=O)c(C(=O)NCc2ccccc2Cl)c(O)c2ccccc21 | -10.1% | i | i | 22.7% | ?
Cc1nn(Cc2cccc(C(=O)Nc3ccn(Cc4c(F)c(F)cc(F)c4F)n3)c2)c(C)c1[N+](=O)[O-] | 10.9% | ? | ? | 2.1%[38.3 µM] | 7.0%
CCCn1c(SC(C(=O)Nc2cccc(OC)c2)c2ccccc2)nc2ccccc2c1=O (configuration not stated) | ? | i | i | 0.3% | 0.8%
Cc1ccccc1OCC(=O)Nc1ccc2nc(SCC(=O)N3CCCC3)sc2c1 | / | / | / | 0.4% | /
CC1CCN(c2ccc(NC(=O)Cn3c(=O)oc4ccccc43)cc2)CC1 | 29.3% | i | i | -0.2% | -1.9%
Cc1cccc(-n2c(N)c(C(=O)NCCN3CCOCC3)c3nc4ccccc4nc32)c1 | ? | i | i | 3.5% | 20.6µM*
O=C(c1ccccc1)[C@@H]1[C@@H](C(=O)c2ccc(F)cc2)[C@@]2(C(=O)Nc3ccccc32)[C@H]2c3ccccc3C=CN12 | 6.4% | ? | ? | -0.5% | 12.3%
COc1ccccc1CN1CC2(CCN(C(=O)c3ccncc3)CC2)C1 | / | / | / | 0.0% | /
O=C1N/C(=C/c2ccc(Br)cc2)C(O)=C1C=NCc1ccccc1 | ? | 4.61µM* | ? | 11.9% | ?
O=C(CCNc1ccc(Br)cc1)c1cccc([N+](=O)[O-])c1 | 2.2% | i | i | 0.1% | ?
O=C(O)[C@H](CC(=O)N1C[C@H]2CCCC[C@H]2C1)Cc1ccccc1 | 1.3% | / | / | / | 1.2%
Cc1cccc(C2(c3cccc(C)c3)CC2C(=O)Nc2ccc([N+](=O)[O-])cc2O)c1 (configuration not stated) | ? | 20.6µM* | 4.61µM* | ? | ?
CCOC(=O)C1=C(C)NC2=C(C(=O)CC(c3ccc(OC)c(OC)c3)C2)C1c1ccc(C)o1 (configuration not stated) | -5.1% | i | 18.4µM* | 0.7% | 4.2%
CCOC(=O)c1nc2nc(-c3cccs3)cc(C(F)(F)F)n2n1 | 0.8% | i | i | 7.1% | -45.4%
CC(C)(C)C(O)C(Cc1ccccc1Cl)n1cncn1 (configuration not stated) | -1.1% | i | i | 0.7% | -1.4%
COC(=O)c1c(NC(=O)Cc2ccccc2)sc2c1CCN(C(C)C)C2 | 1.4% | i | i | 2.3% | 12.8%
O=[N+]([O-])c1ccc(/C=N/n2c(CO)nc3ccccc32)s1 | 3.26µM* | ? | i | 16.8% | 13.6%
O=C(c1cccs1)N(CC1CCCO1)c1nc(-c2ccccc2)cs1 (configuration not stated) | 7.7% | i | i | 2.7% | 18.5%
O=C(NCCC1=CCCCC1)C1CCC(CNc2nc(=S)[nH]c3ccccc23)CC1 (configuration not stated) | 10.4% | ? | 20.6µM* | 2.3% | 25.9µM*
C[C@H](NC(=O)c1ccco1)C(=O)Nc1nnc(SCc2ccccc2)s1 | -4.0% | i | i | -0.2% | ?
CCCCN(Cc1cc2ccccc2[nH]c1=O)S(C)(=O)=O | 10.3µM* | i | ? | 5.0% | -0.9%
SMILES | SW480 rereplic | KB-3-1 tox | KB-V1 MDR tox | PINK1 expr mod | MCF10A rereplic
Cc1cnc(SCc2ccccn2)nc1C1CCCN(C(=O)c2cccc(-c3cccc(F)c3)c2)C1 (configuration not stated) | / | / | / | 2.3% | /
CCCOc1ccc(NC(=O)CC2C(=O)N(c3ccc(C)cc3)C(=O)N2C2CCCC2)cc1 (configuration not stated) | / | ? | i | 1.4% | /
O=C(Oc1ccc(Cl)c2cccnc12)c1ccco1 | ? | ? | ? | 4.1% | 7.31µM*
N#Cc1cn(-c2ccccc2)nc1-c1ccc2c(c1)OCCO2 | -3.3% | i | i | 11.6% | 10.3µM*
O=C(COc1ccc(S(=O)(=O)NC2CCCCC2)cc1Cl)Nc1ccc2c(c1)OCO2 | 1.9% | ? | 10.3µM* | -0.4%[38.3 µM] | ?
Cc1[nH]nc(N=CC2=C(O)CC(C)(C)CC2=O)c1-c1ccc(Cl)cc1 | ? | i | 20.6µM*! | -3.1% | 18.4µM*!
O=C(Nc1ccccc1F)c1ccc2c(Cl)c3c(nc2c1)CCC3 | / | ? | i | 2.8% | /
CN(C)c1ncc2nc(-c3ccc(F)cc3)c(=O)n(C)c2n1 | / | / | / | -0.6% | /
CC(C)NC(=O)N(C)C[C@H]1Oc2ccc(NC(=O)C3CC3)cc2C(=O)N([C@H](C)CO)C[C@@H]1C | -12.0% | i | i | 2.6% | 5.8%
Cc1nc(Sc2ccc(Cl)cc2)c(C#N)c(C)c1[N+](=O)[O-] | ? | i | ? | -2.2% | 18.4µM*
Oc1ccccc1/C=N/NC(=S)NC1CC2C=CC1C2 (configuration not stated) | 25.7% | ? | i | 28.7% | 10.3µM*
O=C(NC1CCCCCC1)c1cc(S(=O)(=O)N2CCOCC2)ccc1N1CCCCC1 | 1.0% | ? | 8.2µM* | ? | 20.7%
CN(Cc1ccc(C(C)(C)C)cc1)C(=O)c1ccc2c(c1)OCO2 | -718.5% | i | i | 10.8% | ?
CCOc1ccc(NC(=O)CSC2=Nc3ccccc3C3=NC(CC(=O)NCc4ccc5c(c4)OCO5)C(=O)N23)cc1 (configuration not stated) | / | i | i | 2.2% | /
COc1ccc(OC)c(NC(=O)NCCCCc2ccccc2)c1 | ? | i | ? | -0.3% | 7.1%
CCc1nnc(NC(=O)CSc2nc(-c3ccc(F)cc3)cc(-c3ccccc3)c2C#N)s1 | 9.7% | i | i | 8.7% | 11.6µM*
CC(=O)c1cccc(Nc2nc(-c3cccc(C)c3)nc3ccccc23)c1 | / | i | i | 4.9% | /
CCOCCCNc1nc2nc3ccc(C)cn3c(=O)c2cc1C(=O)NCC1CCCO1 (configuration not stated) | 9.2µM* | i | i | 2.6% | 10.3µM*
COc1ccc(/C=N/NC(=O)c2cccc([N+](=O)[O-])c2)cc1OS(=O)(=O)c1ccc(C)cc1 | ? | ? | 20.6µM* | 3.0% | ?
O=S(=O)(O)c1cccc2cccc(Nc3ccccc3)c12 | 16.4µM* | i | i | 0.0% | 20.6µM*
CCOC(=O)C1CCN(C(c2cccc(F)c2)c2c(O)cc(C)n(Cc3ccco3)c2=O)CC1 (configuration not stated) | / | i | i | 0.8% | /
CS(=O)(=O)c1nc(-c2ccccc2)cc(C(F)(F)F)n1 | ? | ? | ? | -1.2% | 2.59µM*
CCN(CC)C(=O)CSc1nnc2ccc3ccccc3n12 | / | / | / | -0.1% | /
